Bioassay records deposited in PubChem by National Center for Advancing Translational Sciences (NCATS).
SW480 rereplic = A quantitative high throughput screen for small molecules that induce DNA re-replication in SW480 colon adenocarcinoma cells | SW480 DNA re-replication, Hoechst DNA content imaging, 48 h | Potency, µM (series often up to 46.1 µM), without a hit: top-dose re-replication activation, most hits filed as activators | 340,000 tested, 1.8% active | AID 624297, 2012; further: % of control where 0% means no effect; nearly all actives have a fitted effect of over 55% in size
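First, 250 cells per well were seeded. Next, compound or vehicle (23 nL) was pinned in, plates sat 48 hr at 37 C. Finally Hoechst was added for 40 min before fluorescence scanning.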
MCF10A rereplic = A quantitative high throughput screen for small molecules that induce DNA re-replication in MCF 10a normal breast cells. Potency, µM (doses to about 46.1 µM), for the others: top-dose activity, positive = re-replication, usual class: activators. MCF 10A DNA re-replication, Hoechst nuclear intensity, 48 h. 350,000 tested, 2.9% active; further: % of control where 0% means no effect; nearly all actives have a fitted effect of over 50% in size
PINK1 modulator = A Quantitative High throughput Screen to Identify Chemical Modulators of PINK1 Expression. Potency, µM (top dose mostly 76.6 µM), for inactives: at the highest dose activation (PINK1 increase), hits mostly activators. PINK1 immunofluorescence, high-content cytometry, 24 h. AID 624263, 2012. 410,000 tested, 0.2% active; active means well fitted activation curve with a large enough effect; inconclusive means small, poorly fitted or top-dose-only effect; cell line not stated here; further: % of control where 0% means no effect; nearly all actives have a fitted effect of over 65% in size
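Compound titrations (5 concentrations, 24 h) on a stable cell line; DMSO and CCCP controls. Endpoint: fixed-cell PINK1 immunofluorescence with mitochondrial, cell and nuclear markers, scanned by microplate cytometer.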
KB-V1 cytotox = qHTS assay for MDR1-selective chemotherapeutics: Primary screen using the drug-selected MDR subline cells KB-V1; KB-V1 MDR cells viability, CellTiter-Glo, 72 h; Potency, µM (top dose mostly 46.1 µM), actives largely listed as cytotoxic; 400,000 tested, 3.4% active; AID 1347076, 2019; further: on the % scale 0 is the no-effect control and ±100 the full control effect; nearly all actives have a fitted effect of over 60% in size
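Drug-selected KB-V1 cells, grown in DMEM lacking phenol red with 10% FBS, receive compound titrations; after three days at 37 degrees C, surviving cell ATP is quantified by CellTiter-Glo luminescence and responses normalized and curve-fitted.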
TSG101-PTAP inh = qHTS Assay for Iinhibitors of HIV-1 Budding by Blocking the Interaction of PTAP/TSG101; Fluorescence polarization, FITC-PTAP peptide / Tsg101 binding; Tumor susceptibility gene 101 protein (Homo sapiens), Q99816; Potency, µM (top dose mostly 115 µM), for inactives: at the highest dose activity change, negative = inhibition, usual class: inhibitors; 340,000 tested, under 10 active; AID 493005, 2010; active means well fitted inhibition curve with a large enough effect in the main read-out, with a control signal flat, not every such curve was filed as active; inconclusive means small, poorly fitted or top-dose-only effect, or effect the other way, or a change in a side signal; inactive means no such curve, though single readings can be large or run the other way; further: % of control where 0% means no effect
Target sequence (Q99816 whole entry, looked up): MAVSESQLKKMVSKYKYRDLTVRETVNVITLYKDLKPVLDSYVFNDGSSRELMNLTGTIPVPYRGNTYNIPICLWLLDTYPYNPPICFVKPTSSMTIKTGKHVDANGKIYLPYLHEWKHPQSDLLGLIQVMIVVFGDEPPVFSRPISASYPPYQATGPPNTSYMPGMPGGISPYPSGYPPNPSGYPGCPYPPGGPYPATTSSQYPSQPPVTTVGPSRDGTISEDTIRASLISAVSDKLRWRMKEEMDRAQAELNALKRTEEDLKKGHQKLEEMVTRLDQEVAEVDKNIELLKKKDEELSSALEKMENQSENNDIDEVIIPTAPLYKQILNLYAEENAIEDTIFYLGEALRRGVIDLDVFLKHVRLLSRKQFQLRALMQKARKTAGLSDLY
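Compounds were pin-transferred onto Tsg101 binding domain (10 uM final) in HEPES pH 7.5 buffer, then FITC-PTAP peptide was added at 50 nM final. After 20 min at RT, polarization reported peptide displacement across a qHTS concentration series.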
KB-3-1 tox = qHTS assay for MDR1-selective chemotherapeutics: Primary screen using the parental adenocarcinoma cell KB-3-1; 400,000 tested, 1.4% active; KB-3-1 viability, CellTiter-Glo ATP luminescence, 72 h; Potency, µM (top dose mostly 46.1 µM), hits mostly cytotoxic; AID 1347075, 2019; further: on the % scale 0 is the no-effect control and ±100 the full control effect; nearly all actives have a fitted effect of over 60% in size
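Parental KB-3-1 adenocarcinoma cells in phenol-red-free DMEM with 10% FBS were pin-treated with compounds at several concentrations, incubated 72 h at 37 °C, and viability read by CellTiter-Glo luminescence; concentration-effect curves were fitted after normalization.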
An asterisk follows results filed as active; i = inactive; ? = inconclusive; / = no result shown; [ ] = another dose, or the depositor's remark. Shown are actives, neighbours in structure and some others; about 6.8% of the full set was active somewhere. Unless noted, the call rests on the fitted dose curve; in most records, active means well fitted curve in the direction sought with a large enough effect; inconclusive means small, poorly fitted or top-dose-only effect, or another doubt; inactive means no such curve, though single readings can be large; an effect the other way counts as inactive or inconclusive. Potency means the concentration at half of the fitted maximal effect.

SMILES | SW480 rereplic | MCF10A rereplic | PINK1 modulator | KB-V1 cytotox | TSG101-PTAP inh | KB-3-1 tox
COc1ccc(-c2nnc3c4ccccc4c(C)nn23)cc1 | -11.0% | 6.9% | -0.7%[38.3 µM] | 3.66µM* | -5.7% | i
COc1ccc(-c2cn3cccnc3n2)cc1NC(=O)Nc1cc(C)ccc1C | / | / | -1.4% | i | / | i
CCc1ccc(CNC(=O)c2ccc(Cn3c(=O)c4cccn4c4cccnc43)cc2)cc1 | / | / | -1.1% | i | / | i
Clc1ccc(-n2ncc3c(NCc4ccccn4)ncnc32)cc1 | -6.0% | 14.7% | 24.5%[38.3 µM] | 23.1µM* | 0.0% | i
CC(=O)Oc1ccccc1C(=O)C=Cc1cccc([N+](=O)[O-])c1 | ? | 5.8µM* | -0.8% | 5.8µM* | 2.1% | 14.6µM*
CCSc1ncc(Cl)c(C(=O)Nc2ccc(S(=O)(=O)Nc3nccc(C)n3)cc2)n1 | / | / | 1.1% | i | / | i
CCSc1nsc(NC(=O)Nc2cccc(OC)c2)n1 | 24.0% | 1.8% | ? | ? | -1.9% | ?
COCCn1c(C)cc(C(=O)CN2C(=O)NC3(CCCCCCC3)C2=O)c1C | ? | 11.6µM* | -4.7%[38.3 µM] | i | -7.2% | i
O=C(Cc1ccccc1)Nn1c(-c2ccccc2)nc2ccccc2c1=O | 2.2% | 25.0% | 4.4% | 18.4µM* | -4.6% | i
Cc1cc(C)c2c(c1)c(C)cc1nnc(SCC(=O)c3ccccc3)n12 | / | / | 0.4% | / | / | /
COCCCNC(=O)/C(C#N)=C/c1c(N2CCN(C)CC2)nc2c(C)cccn2c1=O | ? | ? | 0.5% | i | -3.3% | i
CCOC(=O)C1=C(c2cccc(Oc3ccccc3)c2)NC(=S)NC1C (stereo unspecified) | -2.0% | ? | 9.7% | 16.4µM* | -2.9% | ?
CCc1ccccc1NC(=O)c1oc(=O)c2ccccc2c1-c1ccccc1 | / | / | -0.2% | ? | / | i
O=C(CCCCn1c(=O)c2ccccc2n(Cc2ccc(Cl)cc2)c1=O)NCc1ccco1 | ? | ? | 15.5% | 4.61µM* | -0.4% | 14.6µM*
Cc1cc2cc(CN(Cc3ccco3)S(=O)(=O)c3c(C)ccc4nsnc34)c(=O)[nH]c2cc1C | ? | ? | -33.8%[38.3 µM] | 1.64µM* | -4.1% | 3.26µM*
CCCCCCC1CCC(C(=O)NC(C(=O)O)C(C)C)CC1 (stereo unspecified) | / | / | -0.4% | i | / | i
COC(=O)CSc1nnc(NC(=O)/C=C\c2ccc3c(c2)OCO3)s1 | 2.7% | -2.5% | -1.5% | i | -1.1% | i
Cc1ccc(Cn2cccc(-c3nc4ccccc4s3)c2=O)cc1 | ? | ? | -1.9% | i | -2.0% | i
COc1cccc(NC(=O)COC(=O)c2c3c(nc4ccccc24)CCC(C)C3)c1 (stereo unspecified) | ? | 10.3µM* | ? | 2.91µM* | -20.2% | ?
CCOC(=O)c1nn(-c2cccc(OC)c2)c2nc(Nc3ccccc3)cc(=O)n12 | 23.1µM* | ? | ? | i | 4.5% | i
CCS(=O)(=O)N1CCc2cc(C(=O)Nc3cccc(NC(C)=O)c3)ccc21 | / | / | 0.7% | i | / | i
CC(CCc1ccccc1)NC(=O)c1cc2sccc2n1C (stereo unspecified) | ? | 14.6µM* | 7.1%[38.3 µM] | ? | -3.9% | i
CC(=O)C(C(c1ccccc1)c1c[nH]c2ccccc12)[N+](=O)[O-] (stereo unspecified) | ? | ? | 5.0% | ? | -1.7% | 7.31µM*
CC(=O)Nc1cccc(C(=O)N/N=C/c2ccccc2F)c1 | 4.1% | -3.4% | 2.7% | i | -6.1% | i
